Entries with a potency or affinity are not part of this list.
How the values were obtained:
Staphylococcus aureus = conditions: Concentration 32 ug.mL-1;; ASSAY_TEST Inhibition of Bacterial Growth; detection method Absorption (OD600); MEDIA CAMHB; plate type 384well; NBS; CORNING #3640; time 18 hr
Escherichia coli = conditions: Concentration 32 ug.mL-1;; ASSAY_TEST Inhibition of Bacterial Growth; detection method Absorption (OD600); MEDIA CAMHB; plate type 384well; NBS; CORNING #3640; time 18 hr

Row | Structure (SMILES) | Inhibition (Staphylococcus aureus) [%] | Inhibition (Escherichia coli) [%]
1 | CSc1cccc(NC(=O)Cn2c(=O)c3nnc(C)n3c3ccccc32)c1 | -2.91 | 2.47
2 | O=C(CSc1nnc2c(=O)n(-c3ccccc3)ccn12)Nc1ccc(Cl)cc1 | 3.58 | -4.07
3 | CCCc1nnc2c(=O)n(CC(=O)N3CCCc4ccccc43)c3ccccc3n12 | 2.88 | -3.24
4 | CSc1cccc(NC(=O)Cn2nc3c(N4CCCC(C)C4)nccn3c2=O)c1 (stereo not given) | -21.6 | -14.98
5 | O=C(Cn1nc2ccc(-c3ccccc3)nn2c1=O)Nc1ccc(Cl)c(C(F)(F)F)c1 | 6.21 | -6.69
6 | CCOc1ccc(NC(=O)Cn2nc3c(N4CCCC4)nccn3c2=O)cc1 | 0.84 | -1.53
7 | CCCCc1ccc(NC(=O)Cn2nc3c(SC4CCCCC4)nccn3c2=O)cc1 | -1.79 | -6.08
8 | CC(C)c1nnc2c(=O)n(CC(=O)Nc3ccc(F)cc3)c3ccccc3n12 | 20.52 | 5.44
9 | O=C(CSc1nnc2c3cc(-c4ccccc4)nn3ccn12)NCc1ccccc1Cl | -4.46 | -7.31
10 | Cc1nnc2ccc(S(=O)(=O)N(Cc3cccc(F)c3)c3ccc(F)cc3)cn12 | -0.57 | -11.39
11 | Cc1ccccc1CSc1nnc2c(=O)n(-c3ccc(Br)cc3)ccn12 | 1.11 | -8.83
12 | Cc1ccc(N(CC(=O)OC(C)(C)C)S(=O)(=O)c2cccn3cnnc23)cc1 | 15.19 | -3.99
13 | Cc1ccc(NC(=O)Cn2c(=O)c3nnc(C(C)C)n3c3ccccc32)c(C)c1 | 15.48 | 8.06
14 | CCc1nnc2c(S(=O)(=O)N(Cc3ccccc3Cl)c3ccccc3)cccn12 | 0.81 | -6.41
15 | O=C(Cn1nc2c3c4c(sc3ncn2c1=O)CCCC4)Nc1ccc2c(c1)OCO2 | -0.05 | -3.47
16 | O=C(Cn1nc2ccc(-c3ccccc3)nn2c1=O)Nc1ccc(F)c(Cl)c1 | 7.52 | -1.06
17 | Cc1ccc(C)c(NC(=O)Cn2nc3cc(C)nc(Nc4ccc(F)cc4)n3c2=O)c1 | -0.57 | -5.84
18 | Cc1ccc(-c2ccc3nn(Cc4cccc(Cl)c4)c(=O)n3n2)cc1C | 8.16 | -3.9
19 | CCCCc1ccc(NC(=O)CSc2nc3ccccc3n3c(C(C)C)nnc23)cc1 | -8.95 | -2.74
20 | Cc1ccc(CNC(=O)Cn2nc3ccc(SCc4ccc(Cl)cc4)nn3c2=O)cc1 | 11.66 | -2.92
21 | Cc1ccc(C)c(NC(=O)Cn2nc3c(N4CCCC(C)C4)nccn3c2=O)c1 (stereo not given) | -2.35 | -6.19
22 | COc1ccccc1-n1ccn2c(SCC(=O)N3CCN(c4ccccc4F)CC3)nnc2c1=O | 13.15 | -2.51
23 | CCOc1ccc(-n2ccn3c(SC(CC)C(=O)Nc4cc(F)ccc4F)nnc3c2=O)cc1 (stereo not given) | 7.7 | -0.34
24 | Cc1ccc(NC(=O)Cn2nc3c(N4CCOCC4)nccn3c2=O)cc1F | 9.97 | 2.81
25 | Cc1cc(C)cc(Nc2nc(C)cc3nn(CC(=O)N(C)c4cccc(C)c4)c(=O)n23)c1 | 5.67 | -3.82

Row | Structure (SMILES) | Inhibition (Staphylococcus aureus) [%] | Inhibition (Escherichia coli) [%]
26 | CCCc1nnc2c(=O)n(CC(=O)Nc3cccc(C#N)c3)c3ccccc3n12 | 1.38 | -7.78
27 | CCc1ccc(N(Cc2ccc(F)cc2)S(=O)(=O)c2cccn3c(CC)nnc23)cc1 | 19.9 | -4.69
28 | CCOc1ccccc1NC(=O)Cn1nc2c3c4c(sc3ncn2c1=O)CCCC4 | -4.82 | -7.86
29 | CCOc1ccc(-n2ccn3c(SCC(=O)c4ccc(C)cc4C)nnc3c2=O)cc1 | 6.78 | -6.14
30 | CCCCn1c(=O)c2sccc2n2c(=O)n(CC(=O)NC(C)C)nc12 | 6.34 | -3.44
31 | Cc1ccc(Sc2nccn3c(=O)n(CC(=O)Nc4ccc(C)cc4Br)nc23)c(C)c1 | 8.09 | -4.19
32 | CCCn1c(=O)c2sccc2n2c(=O)n(CC(=O)c3cc(C)ccc3C)nc12 | 7.83 | 0.58
33 | Cc1cccc(Sc2nccn3c(=O)n(CC(=O)Nc4ccc(Br)cc4C)nc23)c1 | 8.48 | -5.33
34 | CC(C)Cn1c(=O)c2sccc2n2c(=O)n(Cc3ccc(N4CCCC4=O)cc3)nc12 | -1.91 | -2.57
35 | CCOc1cccc(CNC(=O)CCc2nnc3ccc(-c4ccc(C)cc4)nn23)c1 | -1.51 | -5.83
36 | CCc1ccc(N(Cc2cccc(OC)c2)S(=O)(=O)c2cccn3cnnc23)cc1 | 17.37 | 2.31
37 | Cc1ccccc1CN(c1ccc(Cl)cc1)S(=O)(=O)c1cccn2c(C)nnc12 | 11.54 | 1.89
38 | CCOc1ccc(-n2ccn3c(SCC(=O)NCc4ccc(Cl)cc4)nnc3c2=O)cc1 | 4.19 | 3.75
39 | COc1cc(NC(=O)Cn2nc3ccc(SC(C)C)nn3c2=O)cc(OC)c1 | -7.38 | -2.23
40 | CC(C)c1ccc(N(Cc2ccccc2F)S(=O)(=O)c2cccn3cnnc23)cc1 | 2.39 | -0.79
41 | COc1ccc(N(Cc2cccc(C)c2)S(=O)(=O)c2ccc3nncn3c2)cc1 | -29.14 | -12.64
42 | CCOC(=O)c1ccc(NC(=O)Cn2nc3c(SC4CCCCC4)nccn3c2=O)cc1 | 5.44 | -5.89
43 | Cc1cc(F)ccc1NC(=O)Cn1nc2c(SCc3ccc(Cl)cc3)nccn2c1=O | 7.28 | -4.86
44 | Cc1cc(C)cc(Nc2nc(C)cc3nn(CC(=O)Nc4ccccc4)c(=O)n23)c1 | 4.32 | -6.45
45 | Cc1ccc(-c2cc3c4nn(CC(=O)Nc5ccc6c(c5)OCO6)c(=O)n4ccn3n2)cc1C | -8.73 | -12.23
46 | Cc1ccc(-c2cc3c4nn(CC(=O)Nc5ccc(C)c(Cl)c5)c(=O)n4ccn3n2)cc1C | -5.06 | -1.24
47 | CCc1cccc(C)c1NC(=O)CSc1nnc2ccc(C(=O)Nc3cccc(F)c3)cn12 | 1.86 | 2
48 | COc1cccc(Cn2nc3c(=O)n(-c4cccc(Cl)c4C)ccn3c2=O)c1 | -6.87 | -16.22
49 | CCc1ccccc1NC(=O)Cn1nc2n(CCC(C)C)c(=O)c3sccc3n2c1=O | -2.34 | -9.52
50 | COc1ccc(N(Cc2ccccc2F)S(=O)(=O)c2ccc3nnc(C)n3c2)cc1 | 8.97 | -7.31

Reference: ChEMBL document CHEMBL4513146, “CO-ADD screening of Karazin Kharkiv National University (Ukraine) compounds”
